Sampled rows, rich in hits. Any-hit rate of the full collection: about 4.1%.
NSD2 HMT inh = inhibitors of human histone methyltransferase NSD2 | inhibition, % at 12.5 µM | O96028 | NSD2 peptide methylation, AlphaScreen, 120 min | 310,000 tested, 0.54% active; in the data active = inhibition above about 50%
PglD inh = PglD (C. jejuni) enzyme inhibition. AID 602405. 360,000 tested, 0.098% active. inhibition, % at 12.5 µM. purified PglD enzyme, DTNB colorimetric CoA detection; in the data active = inhibition above about 16%, passing the limit was not always enough
Casp6 inh = caspase-6 (human) enzyme inhibition; 350,000 tested, 0.53% active; P55212; AID 686996; inhibition, % at 12.5 µM; purified caspase-6, Z-VEID-R110 cleavage fluorescence;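 active = mean inhibition across replicates at least about 35%, with every replicate also reaching that limit, limit read from the data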;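 also: 0% = median of neutral control wells and 100% = no fluorescence left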
Target sequence (P55212 24-179 limits assumed): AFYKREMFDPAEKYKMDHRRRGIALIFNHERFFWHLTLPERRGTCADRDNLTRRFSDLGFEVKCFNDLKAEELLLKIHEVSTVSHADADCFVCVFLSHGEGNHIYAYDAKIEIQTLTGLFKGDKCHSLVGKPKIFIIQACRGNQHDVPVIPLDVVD
Target sequence (P55212 194-293 limits assumed): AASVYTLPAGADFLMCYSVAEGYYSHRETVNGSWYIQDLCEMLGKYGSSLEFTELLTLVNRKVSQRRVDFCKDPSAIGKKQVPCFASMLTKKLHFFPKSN
F508del corr = CFTR F508del correction in bronchial cells; 350,000 tested, 0.36% active; AID 720511; activity (quench increase), % at 7.58 µM; CFBE cells, YFP halide quenching; stimulated with forskolin plus potentiator P3; % fluorescence drop versus neutral controls;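 active = mean added fluorescence quench of at least 8% versus neutral control, with both replicates also reaching 8%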;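 also: cells transiently co-express mutant CFTR-F508del with the halide-sensitive YFP; corrector assay measuring rescue of mutant channel to the surface after 24 h compound exposure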
HIV Env fusion = blocks HIV Env-driven cell-cell fusion. inhibition, % at 12.3 µM. AID 651610. 360,000 tested, 1.1% active. HeLa-JRFL Env/CEM21 cell fusion, luciferase;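 active = mean replicate inhibition score of at least 50 and every replicate individually at or above 50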;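 also: 0% = plate neutral controls and 100% = maraviroc near 300 nM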
ALR H2O2 inh = blocks human ALR sulfhydryl oxidase activity; purified ALR, DTT oxidation, H2O2 HRP-luminol luminescence; inhibition, % (test concentration not listed); 290,000 tested, 3.8% active; AID 485317;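 active = mean replicate inhibition above about 79%, with every replicate also reaching it, limit read from the data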
Target sequence (P55789 whole entry, looked up): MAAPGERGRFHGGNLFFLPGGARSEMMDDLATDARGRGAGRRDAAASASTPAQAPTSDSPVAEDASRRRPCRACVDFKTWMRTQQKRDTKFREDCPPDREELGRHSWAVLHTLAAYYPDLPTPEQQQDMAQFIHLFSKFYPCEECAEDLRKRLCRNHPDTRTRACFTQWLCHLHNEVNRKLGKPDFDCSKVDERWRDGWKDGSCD
The depositor's hits bear a star; i = inactive; u = inconclusive; x = no result given; [ ] = dose if it differs, or a comment.

SMILES	NSD2 HMT inh	PglD inh	Casp6 inh	F508del corr	HIV Env fusion	ALR H2O2 inh
NCC[C@H]1CC[C@H](NC(=O)C2CCCCC2)[C@@H](CO)O1	x	1	2	-2	-28[16.7 µM]	x
COc1ccc(-n2nc3c(c2NC(=O)c2c(-c4ccccc4Cl)noc2C)CS(=O)(=O)C3)cc1	-1	-3	42*	1	x	1
C[C@@H]1CCCCO[C@@H](CN(C)C(=O)CCC(F)(F)F)[C@H](C)CN([C@@H](C)CO)C(=O)c2cc(NS(=O)(=O)c3ccc(Cl)cc3)ccc2O1	x	-1	2	-1	-31[16.7 µM]	x
CCC(c1nnnn1Cc1ccc2c(c1)OCO2)N1CCN(c2ccc(F)cc2)CC1 (stereo unspecified)	-2	-4	x	x	x	40
Cc1ccc(C(C2=C(O)CC(C)(C)CC2=O)C2C(=O)CC(C)(C)CC2=O)s1 (stereo unspecified)	x	1	x	x	-26	98*
O=C(CN(C(=O)CNC(=O)c1cccs1)c1ccc(F)cc1)NC1CCCC1	1	3	-1	0	-2	x
O=C1CCc2cc(Br)ccc2O1	x	13	45*	2	x	x
COc1ccc(NC(=O)CSc2c3c(nc4ccccc24)CCCC3)c(OC)c1	-2	-2	x	x	1	100*
COc1ccccc1CN(C)C(=O)CN1CCN(C(=O)c2cccs2)CC1	1	4	-2	0	68*	-1
Brc1ccc2c(c1)C(C1=NCCN1)c1ccccc1CS2 (stereo unspecified)	0	-2	-2	11*	62*	3
C[C@H]1CCCCO[C@H](CN(C)CC2CCCCC2)[C@@H](C)CN([C@@H](C)CO)C(=O)c2cc(NC(=O)c3ccccc3)ccc2O1	x	0	3	-1	u	x
CC(=O)Nc1ccc(NCN2C(=O)[C@@H]3[C@H]4CC[C@H](C4)[C@@H]3C2=O)cc1	-1	x	x	x	-1	94*
COc1ccc(CN(C)C[C@@H]2Oc3c(NS(=O)(=O)c4ccc(C)cc4)cccc3C(=O)N([C@@H](C)CO)C[C@@H]2C)cc1	x	0	0	4	x	x
Cn1cnc(S(=O)(=O)N[C@@H]2CC[C@H](CC(=O)Nc3ccccc3)O[C@@H]2CO)c1	x	9	-2	0	-4[16.7 µM]	x
Cc1noc(C)c1NC(=O)N(C)C[C@H]1Oc2ccc(NC(=O)Cc3ccccc3)cc2CC(=O)N([C@H](C)CO)C[C@@H]1C	x	6	-4	2	0[16.7 µM]	x
CC(=O)Nc1cccc(-c2csc(N)n2)c1	-2	x	2	0	-3	98*
C[C@H]1CN([C@@H](C)CO)C(=O)Cc2cc(NC(=O)CCN3CCOCC3)ccc2O[C@H]1CN(C)S(=O)(=O)c1ccc(F)cc1	x	-1	-1	-5	x	x
CC(C)OC(=O)c1ccc(NC(=O)CSc2nc3ncccc3[nH]2)cc1	-5	x	7	-2	26	98*
COc1ccc(N2CCN(C(=O)CCn3nnc4ccccc43)CC2)cc1	3	-5	x	x	-5	90*
CO[C@H]1CN(C)C(=O)c2ccc(NC(=O)C3CC3)cc2OC[C@H](C)N(C(=O)NC(C)C)C[C@H]1C	x	1	0	-1	x	x
COc1ccc(NC(=O)CSc2nc(O)c(Cc3ccccc3)c(=O)[nH]2)cc1	2	2	x	x	-18	99*
COc1cccc(NC(=O)CSc2nnc(COc3ccc4c(c3)CCCC4)o2)c1	2	-3	x	x	x	3
Cc1cc(/C=N/Nc2ccc([N+](=O)[O-])cn2)c(C)n1-c1ccc(C(=O)O)cc1	1	x	43*	1	16	73
CN(CC(=O)Nc1ccc(N2CCOCC2)cc1)C(=O)CCNC(=O)c1ccc(Br)cc1	0	3	1	-2	-5	96*
N#CCC(=O)Nc1ccc(C(=O)OCC(=O)NC(=O)Nc2ccc3c(c2)OCCO3)cc1	1	-2	7	-1	x	99*
SMILES	NSD2 HMT inh	PglD inh	Casp6 inh	F508del corr	HIV Env fusion	ALR H2O2 inh
CC(C)CCNC(=O)C(=O)Nc1ccc2c(c1)N(S(=O)(=O)c1cccs1)CCC2	2	x	0	12*	-13	-5
COC(=O)c1ccc(-n2c(C)ccc2-c2ccccc2)cc1	5	5	-1	-1	x	23
COc1ccc(N2C(=O)[C@H]3[C@@H](C2=O)C2c4ccccc4C=NN2[C@H]3C(=O)C(C)(C)C)cc1 (stereo partly specified)	25	-15	3	-1	-7	-6
CC(C)NC(=O)N(C)C[C@H]1OCCCC[C@@H](C)Oc2ccc(NC(=O)c3ccccc3)cc2C(=O)N([C@@H](C)CO)C[C@@H]1C	x	7	2	1	-33[16.7 µM]	x
O=C(C[C@@H]1C=C[C@H](NC(=O)CN2CCOCC2)[C@@H](CO)O1)NCCc1ccncc1	x	x	1	0	x	x
CCC1CCCCN1CCCNC(=O)CS(=O)Cc1nc(-c2ccc(OC)c(OC)c2)oc1C (stereo unspecified)	-1	0	-17	2	-4	100*
CC(C)(C)c1ccc(C(=O)Nn2c(CCC(=O)O)ccc2-c2cccs2)cc1	5	6	39*	1	x	33
CCc1nnc(NC(=O)CSc2sc3c(O)cc(=O)[nH]c3c2C#N)s1	x	0	65*	0	13	98*
COCCN(CCOC)c1nc(-c2ccc(C)cc2)nc2ccccc12	-5	-2	-8	x	6	22
CCOC(=O)C(=NC1CCS(=O)(=O)C1)NNc1ccc(Br)cc1 (stereo unspecified)	2	-5	-1	1	6	99*
O=C(NCCN1CCCC1)[C@H]1N[C@H]2c3ccc(C4=CCCCC4)c(=O)n3C[C@H]2[C@@H]1CO	x	1	1	-2	x	x
N#Cc1c(NC(=O)c2cnccn2)sc2c1CCCC2	2	x	17	x	-164	98*
Cc1cc(Nc2ccc(Cl)cc2)n(-c2cccc(Cl)c2)n1	-8	-7	x	x	17	51
O=C(Sc1nnc(-c2ccccc2)o1)N1c2ccccc2Sc2ccccc21	1	-1	x	x	2	93*
COc1ccc(N2CCC(CNC(=O)Nc3ccc(OC)cc3OC)C2)cc1 (stereo unspecified)	6	2	x	x	x	85*
COc1ccc(CCNC(=O)CS(=O)Cc2nc(-c3ccccc3Cl)oc2C)cc1OC (stereo unspecified)	9	2	-1	4	8	98*
COc1cccc(NC(=O)N2CC[C@@H]3[C@@H](CO)N(C)c4ccc(-c5ccccc5)cc4[C@@H]32)c1	x	0	-6	3	x	x
COc1ccc(C(=O)CSC#N)cc1OC	-30	x	4	4	i	99*
C/C(=N\Nc1cccc2cccnc12)c1ccc[nH]1	1	3	5	-3	-157	96*
CC(C)NC(=O)NCC[C@@H]1CC[C@@H](NC(=O)CCN2CCCCC2)[C@H](CO)O1	x	-1	-157	-1	x	x
O=C(C[C@@H]1CC[C@H](NC(=O)C2CCC2)[C@@H](CO)O1)NCCCN1CCOCC1	x	4	1	0	-29[16.7 µM]	x
CCn1c(C)nnc1SCC(=O)Nc1ccc(N2CCOCC2)cc1	8	7	1	2	-7	88*
COc1ccc(CCNC(=O)CSc2nc(N)c(C#N)c(-c3cccs3)c2C#N)cc1OC	-3	3	x	x	119*	-2
C=CCNC(=O)c1onc(CSc2ccccc2C)c1C(=O)O	x	9	1	-1	-22	46
COc1ccc2nc(NC(=O)C3CCN(S(=O)(=O)c4cccs4)CC3)sc2c1	x	0	x	x	x	-8
N#Cc1c(-c2ccco2)nc(SCc2ccc(F)cc2)[nH]c1=O	x	6	11	-2	x	-13
COc1ccc(Nc2c3ccccc3nc3ccccc23)cc1	10	0	1	7	1	100*

Source: PubChem BioAssay
